Paper PMC7862700, “An all-to-all approach to the identification of sequence-specific readers for epigenetic DNA modifications on cytosine”

Legend:
Test in all cases: DAPPL (digital affinity profiling via proximity ligation, sequencing); 10 mM Tris-HCl pH 7.5, 50 mM NaCl, 1 mM DTT, 4% glycerol, room temperature, 30 min; GST-TFs on glutathione beads, 16-mer random dsDNA library, 0.1% formaldehyde crosslink after washing; high values mean tight binding
[1] = molecular target: T1, ELK1 (Homo sapiens, UniProt P19419 1-428); details: protein: recombinant; tags: N-terminal GST; dsDNA, one strand shown
T1 sequence: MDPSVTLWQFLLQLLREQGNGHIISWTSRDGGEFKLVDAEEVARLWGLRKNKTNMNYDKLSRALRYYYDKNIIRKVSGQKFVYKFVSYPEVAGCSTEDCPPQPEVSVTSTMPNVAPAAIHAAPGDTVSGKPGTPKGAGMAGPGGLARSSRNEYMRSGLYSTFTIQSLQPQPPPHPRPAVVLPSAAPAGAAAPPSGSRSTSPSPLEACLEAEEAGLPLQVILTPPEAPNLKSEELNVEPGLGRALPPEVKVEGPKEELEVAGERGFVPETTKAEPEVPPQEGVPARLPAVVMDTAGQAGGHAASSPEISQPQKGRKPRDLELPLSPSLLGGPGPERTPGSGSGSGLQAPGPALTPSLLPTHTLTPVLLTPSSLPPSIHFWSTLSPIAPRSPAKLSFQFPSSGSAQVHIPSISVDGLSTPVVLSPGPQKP
Summary of the method: (§1)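 Binding signal is each hexamer's read frequency for a factor divided by its frequency in the tag-only sample. The factors were GST-fused human transcription factors from yeast, captured on glutathione beads, DNA-barcoded and pooled with that sample. Pools were incubated with 200 nmole of a random double-stranded 16-mer DNA library in Tris/NaCl/DTT/glycerol buffer at room temperature for 30 min, then washed, crosslinked with 0.1% formaldehyde, proximity-ligated with BsaI/T4 ligase (1 h, 37 °C), PCR-amplified and sequenced on an Illumina NextSeq500.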

[2] = molecular target: T2, GABPA (Homo sapiens, UniProt Q06546 1-454); details: protein: recombinant; tags: N-terminal GST; dsDNA, one strand shown
T2 sequence: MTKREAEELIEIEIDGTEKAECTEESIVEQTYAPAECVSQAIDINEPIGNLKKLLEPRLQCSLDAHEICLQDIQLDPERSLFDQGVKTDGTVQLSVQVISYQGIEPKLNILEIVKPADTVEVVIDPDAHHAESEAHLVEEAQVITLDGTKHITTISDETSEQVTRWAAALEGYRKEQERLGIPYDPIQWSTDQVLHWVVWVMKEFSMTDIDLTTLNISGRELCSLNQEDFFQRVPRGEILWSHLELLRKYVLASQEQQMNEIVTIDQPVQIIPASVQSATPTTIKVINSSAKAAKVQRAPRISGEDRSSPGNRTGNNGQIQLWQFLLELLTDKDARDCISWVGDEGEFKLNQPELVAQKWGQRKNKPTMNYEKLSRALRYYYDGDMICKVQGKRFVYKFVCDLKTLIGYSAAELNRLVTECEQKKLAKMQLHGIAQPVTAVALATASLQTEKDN
Summary of the method: as §1

[3] = molecular target: T3, ERG (Homo sapiens, UniProt P11308 1-479); details: protein: recombinant; tags: N-terminal GST; dsDNA, one strand shown
T3 sequence: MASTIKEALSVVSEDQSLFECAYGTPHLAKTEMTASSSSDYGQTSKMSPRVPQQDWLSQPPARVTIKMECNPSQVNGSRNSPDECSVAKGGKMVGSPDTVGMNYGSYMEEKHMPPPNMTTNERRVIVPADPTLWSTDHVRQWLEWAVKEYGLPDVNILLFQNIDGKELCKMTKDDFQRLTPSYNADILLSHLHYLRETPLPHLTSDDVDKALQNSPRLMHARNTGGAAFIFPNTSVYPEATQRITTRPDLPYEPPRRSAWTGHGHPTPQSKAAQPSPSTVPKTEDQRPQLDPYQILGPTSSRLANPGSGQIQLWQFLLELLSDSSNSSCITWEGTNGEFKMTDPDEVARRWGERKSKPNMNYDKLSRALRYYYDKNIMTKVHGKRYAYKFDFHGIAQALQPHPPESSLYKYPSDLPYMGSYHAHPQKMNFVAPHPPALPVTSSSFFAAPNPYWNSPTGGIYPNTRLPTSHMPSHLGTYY
Summary of the method: as §1

[4] = molecular target: ELF1 (Homo sapiens, UniProt P32519 1-619); details: protein: recombinant; tags: N-terminal GST; dsDNA, one strand shown
Summary of the method: as §1

[5] = molecular target: SPI1 (Homo sapiens, UniProt P17947 1-270); details: protein: recombinant; tags: N-terminal GST; dsDNA, one strand shown
Summary of the method: as §1

[6] = molecular target: SPIB (Homo sapiens, UniProt Q01892 1-262); details: protein: recombinant; tags: N-terminal GST; dsDNA, one strand shown
Summary of the method: as §1

[7] = molecular target: HSF1 (Homo sapiens, UniProt Q00613 1-529); details: protein: recombinant; tags: N-terminal GST; chain copies: 3; dsDNA, one strand shown
Summary of the method: as §1

[8] = molecular target: T4, SPIC (Homo sapiens, UniProt Q8N5J4 1-248); details: protein: recombinant; tags: N-terminal GST; dsDNA, one strand shown
T4 sequence: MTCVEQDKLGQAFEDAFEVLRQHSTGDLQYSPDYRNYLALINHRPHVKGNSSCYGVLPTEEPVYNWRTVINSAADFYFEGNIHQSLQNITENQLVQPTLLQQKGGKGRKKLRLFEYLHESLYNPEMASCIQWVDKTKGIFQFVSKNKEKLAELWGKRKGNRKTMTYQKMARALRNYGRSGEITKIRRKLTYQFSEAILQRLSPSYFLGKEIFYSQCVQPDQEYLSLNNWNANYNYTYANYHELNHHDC
Summary of the method: as §1

[9] = molecular target: T5, ELK4 (Homo sapiens, UniProt P28324-2 1-405); details: protein: recombinant; tags: N-terminal GST; dsDNA, one strand shown
T5 sequence: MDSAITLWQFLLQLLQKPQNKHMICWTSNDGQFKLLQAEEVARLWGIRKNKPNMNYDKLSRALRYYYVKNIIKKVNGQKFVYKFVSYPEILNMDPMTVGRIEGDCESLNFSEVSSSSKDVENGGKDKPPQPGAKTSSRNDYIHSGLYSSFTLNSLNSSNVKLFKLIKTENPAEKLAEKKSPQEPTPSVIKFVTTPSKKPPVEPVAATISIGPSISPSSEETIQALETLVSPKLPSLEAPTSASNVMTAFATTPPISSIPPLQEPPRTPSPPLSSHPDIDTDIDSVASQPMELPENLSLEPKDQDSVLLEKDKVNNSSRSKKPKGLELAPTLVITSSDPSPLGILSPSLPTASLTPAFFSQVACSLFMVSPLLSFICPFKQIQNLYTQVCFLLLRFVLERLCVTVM
Summary of the method: as §1

[10] = molecular target: T6, ETV3L (Homo sapiens, UniProt Q6ZN32 1-361); details: protein: recombinant; tags: N-terminal GST; dsDNA, one strand shown
T6 sequence: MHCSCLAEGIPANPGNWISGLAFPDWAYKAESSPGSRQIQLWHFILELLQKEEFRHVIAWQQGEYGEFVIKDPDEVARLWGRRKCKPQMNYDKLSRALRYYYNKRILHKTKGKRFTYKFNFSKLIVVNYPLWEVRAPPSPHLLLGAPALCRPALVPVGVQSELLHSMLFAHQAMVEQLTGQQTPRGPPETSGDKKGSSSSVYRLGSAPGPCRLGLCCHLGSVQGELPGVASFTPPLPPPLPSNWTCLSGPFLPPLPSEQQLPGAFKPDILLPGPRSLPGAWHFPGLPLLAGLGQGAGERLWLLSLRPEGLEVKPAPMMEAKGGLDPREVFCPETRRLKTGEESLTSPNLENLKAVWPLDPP
Summary of the method: as §1

[11] = molecular target: T7, ETS2 (Homo sapiens, UniProt P15036 1-469); details: protein: recombinant; tags: N-terminal GST; dsDNA, one strand shown
T7 sequence: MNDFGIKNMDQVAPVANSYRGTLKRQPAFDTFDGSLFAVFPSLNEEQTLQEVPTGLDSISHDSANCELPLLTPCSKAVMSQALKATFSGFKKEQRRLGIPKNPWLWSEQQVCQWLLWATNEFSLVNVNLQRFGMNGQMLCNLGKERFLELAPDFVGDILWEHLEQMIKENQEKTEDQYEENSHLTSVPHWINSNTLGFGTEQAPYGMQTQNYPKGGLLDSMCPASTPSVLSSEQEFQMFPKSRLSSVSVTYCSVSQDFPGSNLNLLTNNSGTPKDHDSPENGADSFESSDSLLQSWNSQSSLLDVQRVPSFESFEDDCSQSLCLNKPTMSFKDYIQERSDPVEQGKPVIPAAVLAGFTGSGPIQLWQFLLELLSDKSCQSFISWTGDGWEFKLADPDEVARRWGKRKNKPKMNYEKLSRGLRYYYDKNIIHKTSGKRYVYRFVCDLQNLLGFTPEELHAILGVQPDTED
Summary of the method: as §1

[12] = molecular target: T8, ETV7 (Homo sapiens, UniProt Q9Y603 1-341); details: protein: recombinant; tags: N-terminal GST; dsDNA, one strand shown
T8 sequence: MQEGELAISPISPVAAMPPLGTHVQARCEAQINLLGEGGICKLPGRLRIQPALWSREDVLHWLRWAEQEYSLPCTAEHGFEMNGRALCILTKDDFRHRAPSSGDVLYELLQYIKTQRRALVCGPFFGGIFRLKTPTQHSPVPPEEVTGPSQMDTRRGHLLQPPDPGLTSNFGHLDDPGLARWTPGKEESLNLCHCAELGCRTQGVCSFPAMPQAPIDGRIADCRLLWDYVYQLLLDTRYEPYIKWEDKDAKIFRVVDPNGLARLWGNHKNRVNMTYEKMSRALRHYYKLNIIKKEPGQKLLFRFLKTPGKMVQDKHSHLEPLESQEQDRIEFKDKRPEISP
Summary of the method: as §1

[13] = molecular target: ETV6 (Homo sapiens, UniProt P41212 1-452); details: protein: recombinant; tags: N-terminal GST; dsDNA, one strand shown
Summary of the method: as §1

[14] = molecular target: T9, EHF (Homo sapiens, UniProt Q9NZC4 1-300); details: protein: recombinant; tags: N-terminal GST; dsDNA, one strand shown
T9 sequence: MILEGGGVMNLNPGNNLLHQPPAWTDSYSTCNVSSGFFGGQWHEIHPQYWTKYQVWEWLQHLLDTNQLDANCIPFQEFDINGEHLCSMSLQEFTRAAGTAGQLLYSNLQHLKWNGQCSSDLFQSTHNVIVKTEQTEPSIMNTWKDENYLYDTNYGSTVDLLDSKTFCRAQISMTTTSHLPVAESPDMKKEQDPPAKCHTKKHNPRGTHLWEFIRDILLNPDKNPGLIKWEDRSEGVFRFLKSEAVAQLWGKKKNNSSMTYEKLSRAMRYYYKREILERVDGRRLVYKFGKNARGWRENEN
Summary of the method: as §1

[15] = molecular target: T10, ELK3 (Homo sapiens, UniProt P41970 1-407); details: protein: recombinant; tags: N-terminal GST; dsDNA, one strand shown
T10 sequence: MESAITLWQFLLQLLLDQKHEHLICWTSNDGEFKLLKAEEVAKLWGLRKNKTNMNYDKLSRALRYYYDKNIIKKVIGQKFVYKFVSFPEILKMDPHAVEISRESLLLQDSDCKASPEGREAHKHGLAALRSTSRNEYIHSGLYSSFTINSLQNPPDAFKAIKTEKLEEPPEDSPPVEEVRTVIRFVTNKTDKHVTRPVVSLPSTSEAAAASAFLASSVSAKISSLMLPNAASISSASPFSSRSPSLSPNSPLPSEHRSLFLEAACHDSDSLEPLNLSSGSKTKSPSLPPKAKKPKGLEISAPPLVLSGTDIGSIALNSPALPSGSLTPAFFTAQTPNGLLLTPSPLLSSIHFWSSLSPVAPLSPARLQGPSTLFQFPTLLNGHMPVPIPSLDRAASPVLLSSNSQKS
Summary of the method: as §1

[16] = molecular target: CRX (Homo sapiens, UniProt O43186 1-299); details: protein: recombinant; tags: N-terminal GST; dsDNA, one strand shown
Summary of the method: as §1

Chain of HSF1 (Q00613 whole entry): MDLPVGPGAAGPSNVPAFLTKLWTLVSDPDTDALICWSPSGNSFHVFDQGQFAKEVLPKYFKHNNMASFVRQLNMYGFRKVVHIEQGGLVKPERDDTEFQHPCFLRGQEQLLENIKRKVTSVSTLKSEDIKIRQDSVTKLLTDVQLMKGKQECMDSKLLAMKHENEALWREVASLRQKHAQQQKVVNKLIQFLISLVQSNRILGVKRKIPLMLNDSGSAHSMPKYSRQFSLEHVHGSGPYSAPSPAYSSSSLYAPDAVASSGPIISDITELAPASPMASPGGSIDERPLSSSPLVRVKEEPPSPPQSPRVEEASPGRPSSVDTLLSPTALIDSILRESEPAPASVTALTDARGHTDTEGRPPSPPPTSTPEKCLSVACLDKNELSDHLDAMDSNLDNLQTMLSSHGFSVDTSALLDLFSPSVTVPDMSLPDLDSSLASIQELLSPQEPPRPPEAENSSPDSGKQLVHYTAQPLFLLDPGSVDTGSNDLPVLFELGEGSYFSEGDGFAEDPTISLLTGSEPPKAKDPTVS
Chain of ETV6 (P41212 whole entry): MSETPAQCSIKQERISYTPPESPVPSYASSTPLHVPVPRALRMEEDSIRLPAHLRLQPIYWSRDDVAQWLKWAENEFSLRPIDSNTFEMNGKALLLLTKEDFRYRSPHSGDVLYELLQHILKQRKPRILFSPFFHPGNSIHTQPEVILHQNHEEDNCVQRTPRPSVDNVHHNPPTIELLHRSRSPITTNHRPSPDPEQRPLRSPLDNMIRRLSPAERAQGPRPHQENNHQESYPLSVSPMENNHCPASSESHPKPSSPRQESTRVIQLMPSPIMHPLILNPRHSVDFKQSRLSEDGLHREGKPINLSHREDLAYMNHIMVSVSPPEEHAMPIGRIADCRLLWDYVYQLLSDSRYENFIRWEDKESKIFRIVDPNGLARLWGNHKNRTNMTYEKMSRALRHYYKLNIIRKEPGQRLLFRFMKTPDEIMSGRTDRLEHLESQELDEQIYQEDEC
Chain of ELF1 (P32519 whole entry): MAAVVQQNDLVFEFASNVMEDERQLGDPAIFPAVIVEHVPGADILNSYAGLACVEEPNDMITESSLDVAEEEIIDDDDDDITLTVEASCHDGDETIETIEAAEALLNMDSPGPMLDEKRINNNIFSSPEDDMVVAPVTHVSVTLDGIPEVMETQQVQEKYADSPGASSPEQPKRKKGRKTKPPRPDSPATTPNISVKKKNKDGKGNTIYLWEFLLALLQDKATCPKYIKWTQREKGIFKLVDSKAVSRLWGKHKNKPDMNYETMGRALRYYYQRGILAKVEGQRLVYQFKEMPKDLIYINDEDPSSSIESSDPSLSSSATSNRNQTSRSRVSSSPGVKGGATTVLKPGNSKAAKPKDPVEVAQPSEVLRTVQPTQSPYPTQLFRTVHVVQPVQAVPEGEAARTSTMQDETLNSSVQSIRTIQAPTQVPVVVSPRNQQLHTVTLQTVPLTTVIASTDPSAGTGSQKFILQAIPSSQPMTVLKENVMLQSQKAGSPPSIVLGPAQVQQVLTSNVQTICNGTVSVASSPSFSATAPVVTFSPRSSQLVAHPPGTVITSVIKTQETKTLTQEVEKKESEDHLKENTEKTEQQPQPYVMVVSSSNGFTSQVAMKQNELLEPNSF
Chain of SPIB (Q01892 whole entry): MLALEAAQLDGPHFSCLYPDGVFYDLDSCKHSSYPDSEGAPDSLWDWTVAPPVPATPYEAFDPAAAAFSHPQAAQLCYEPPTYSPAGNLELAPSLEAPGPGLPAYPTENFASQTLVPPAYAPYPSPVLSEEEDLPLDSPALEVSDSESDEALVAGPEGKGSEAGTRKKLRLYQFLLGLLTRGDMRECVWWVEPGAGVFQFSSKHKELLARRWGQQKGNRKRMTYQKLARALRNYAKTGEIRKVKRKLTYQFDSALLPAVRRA
Chain of CRX (O43186 whole entry): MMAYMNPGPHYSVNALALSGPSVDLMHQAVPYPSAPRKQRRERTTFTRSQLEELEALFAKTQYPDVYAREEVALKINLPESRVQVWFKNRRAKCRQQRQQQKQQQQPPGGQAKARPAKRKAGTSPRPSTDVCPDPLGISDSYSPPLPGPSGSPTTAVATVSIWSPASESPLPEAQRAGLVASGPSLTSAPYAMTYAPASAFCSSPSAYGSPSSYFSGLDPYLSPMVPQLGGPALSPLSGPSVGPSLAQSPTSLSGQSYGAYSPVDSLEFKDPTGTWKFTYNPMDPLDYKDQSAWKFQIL

In the case of CACTAG, the binding signal [1] is reported as 1.04 fold enrichment (6-mer frequency, TF over GST control), the binding signal [2] is reported as 1.02 fold enrichment (6-mer frequency, TF over GST control) and the binding signal [3] is reported as 1.04 fold enrichment (6-mer frequency, TF over GST control). The binding signal [4] was 1.09 fold enrichment (6-mer frequency, TF over GST control), the binding signal [5] was 1.06 fold enrichment (6-mer frequency, TF over GST control) and the binding signal [6] was 1 fold enrichment (6-mer frequency, TF over GST control). The binding signal [7] was 1.24 fold enrichment (6-mer frequency, TF over GST control), the binding signal [8] was 1.05 fold enrichment (6-mer frequency, TF over GST control) and the binding signal [9] was 1.06 fold enrichment (6-mer frequency, TF over GST control). For the same sequence, the binding signal [10] was 1.03 fold enrichment (6-mer frequency, TF over GST control), the binding signal [11] was 1.01 fold enrichment (6-mer frequency, TF over GST control) and the binding signal [12] was 1.01 fold enrichment (6-mer frequency, TF over GST control). For the same sequence, the binding signal [13] was 1.01 fold enrichment (6-mer frequency, TF over GST control).
For CAGAAG, the binding signal [7] was 1.32 fold enrichment (6-mer frequency, TF over GST control).
For GAGAAA, the binding signal [7] was 1.49 fold enrichment (6-mer frequency, TF over GST control).
For GCTGGA, the binding signal [7] was 1.19 fold enrichment (6-mer frequency, TF over GST control).
With TCCAGC the binding signal [1] was 1.03 fold enrichment (6-mer frequency, TF over GST control), the binding signal [14] was 1.04 fold enrichment (6-mer frequency, TF over GST control) and the binding signal [15] was 1.07 fold enrichment (6-mer frequency, TF over GST control). For the same sequence, the binding signal [7] was 1.44 fold enrichment (6-mer frequency, TF over GST control), the binding signal [8] was 1.06 fold enrichment (6-mer frequency, TF over GST control) and the binding signal [9] was 1.17 fold enrichment (6-mer frequency, TF over GST control). The binding signal [16] was 1.08 fold enrichment (6-mer frequency, TF over GST control).
TCCAGT was tested, and the binding signal [7] was 1.01 fold enrichment (6-mer frequency, TF over GST control).
